The list is not random: actives were taken first. Their share in the collection is about 2.6%.
APOBEC3A inh – human APOBEC3A DNA deaminase inhibition; recombinant A3A, FAM/TAMRA ssDNA deamination fluorescence; inhibition, % at 20 µM; 0.41% of 330,000 active; AID 493011;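 active = at least 40% inhibition at 20 µM here, with at most 30% in a related deaminase screen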;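 also: plate controls were A3A with DMSO for no effect and wells lacking A3A enzyme for full effect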
Target sequence (P31941 whole entry, looked up): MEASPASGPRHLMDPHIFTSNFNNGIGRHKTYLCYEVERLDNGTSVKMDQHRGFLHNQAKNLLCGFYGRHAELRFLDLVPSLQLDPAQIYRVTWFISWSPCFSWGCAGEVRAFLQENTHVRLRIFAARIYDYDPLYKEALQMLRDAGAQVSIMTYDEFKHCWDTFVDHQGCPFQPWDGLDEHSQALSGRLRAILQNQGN
APOBEC3G inh – blocks human APOBEC3G single-stranded DNA deamination. inhibition, % at 20 µM. 0.28% of 330,000 active. Q9HC16. recombinant A3G, ssDNA deamination FAM/TAMRA fluorescence;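 active = inhibition of at least 40% at 20 µM, with no more than 30% in the related APOBEC3A deaminase screen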;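 also: plate controls were DMSO wells with A3G for no effect and wells lacking A3G enzyme for full effect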
Target sequence (Q9HC16 whole entry, looked up): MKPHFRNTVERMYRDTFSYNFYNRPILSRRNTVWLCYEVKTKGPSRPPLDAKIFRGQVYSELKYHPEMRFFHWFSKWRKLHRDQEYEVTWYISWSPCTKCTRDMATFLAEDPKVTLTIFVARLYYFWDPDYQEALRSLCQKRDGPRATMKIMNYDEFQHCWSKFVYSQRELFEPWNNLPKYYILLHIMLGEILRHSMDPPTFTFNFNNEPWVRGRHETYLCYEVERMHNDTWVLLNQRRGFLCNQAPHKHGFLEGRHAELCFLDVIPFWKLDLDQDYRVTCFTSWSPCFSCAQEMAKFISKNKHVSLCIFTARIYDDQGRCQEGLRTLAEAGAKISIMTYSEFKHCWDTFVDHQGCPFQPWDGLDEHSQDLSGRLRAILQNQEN
PABP1 MLLE inh – inhibitors of microRNA-mediated deadenylation, human PABP1 MLLE binding; 0.36% of 360,000 active; AID 588489; inhibition, % at 20 µM; GST-MLLE / FITC-PAM2 fluorescence polarization; in the data active = inhibition above about 35%, passing the limit was not always enough;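 also: plate controls were DMSO wells with GST-MLLE for no effect and wells lacking GST-MLLE protein for full effect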
PHOSPHO1 block – blocks human PHOSPHO1 phosphatase activity | inhibition, % at 13.3 µM | recombinant PHOSPHO1, absorbance phosphatase assay | 1.1% of 290,000 active | AID 1565; in the data active = inhibition above about 60%
PABP polyA inh – PABP-poly(A) binding inhibition | P11940 | PABP-poly(A) RNA binding, fluorescence polarization | calls only at 35 µM | 1% of 290,000 active | AID 2014;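 also: calls also rest on retests at 20 µM and on dose response follow-up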
eIF4H inh – inhibitors of RNA binding by human eIF4H; Q15056; eIF4H fluorescence polarization binding assay; inhibition, % at 35 µM; 0.94% of 290,000 active; AID 2012;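 also: calls also rest on retests at 20 µM and on dose response follow-up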
An asterisk follows results filed as active; i = inactive; ? = inconclusive; . = no result shown; + = active, no number. Unless noted, no rule for the calls is given here.

SMILES | APOBEC3A inh | APOBEC3G inh | PABP1 MLLE inh | PHOSPHO1 block | PABP polyA inh | eIF4H inh
Nc1c(C(=O)NCc2ccco2)sc2nc(N3CCOCC3)c3c(c12)CCCC3 | -1 | -1 | 13 | 92* | i | 0
CCCN(CC(=O)Nc1ccccc1C)C(=O)c1ccc(OCc2c(C)noc2C)cc1 | -2 | -6 | -11 | . | . | .
Cc1ccccc1C1C(C#N)=C2N=C(N)c3c(sc4c3CCCCC4)N2C2=C1C(=O)CC(C)(C)C2 (stereo unspecified) | -1 | -6 | 13 | 8 | i | 114*
COc1ccc(S(=O)(=O)n2nc(OC(=O)c3ccccc3)cc2N)cc1 | -5 | -6 | -3 | 7 | i | 7
CCCCON1C(=O)c2cccc3cccc(c23)C1=O | -7 | -7 | 1 | 49 | i | 4
CC(C)Cn1c(-c2nn(C)cc2Cl)n[nH]c1=S | -9 | 26 | -7 | -71 | i | 8
C=CCn1c(SCC(=O)NCc2ccco2)nc2ccccc2c1=O | 3 | -3 | 11 | 17 | ? | -12
Cc1ccccc1C1C(C#N)=C2NC(=O)c3c(sc4c3CCCCC4)N2C2=C1C(=O)CC(C)(C)C2 (stereo unspecified) | -8 | -12 | . | 28 | i | 47
CCN(CC)C(=O)Cn1ncc2c1-c1ccccc1OC2 | 0 | 1 | 4 | -14 | i | 63*
CC(C)C[C@H](NC(=O)c1nc[nH]c1C(=O)NCCCCCN)C(=O)OCc1ccccc1 | 0 | -4 | 10 | . | . | .
COc1cc2c(cc1NC(=O)Nc1ccc(C)cc1)oc1ccccc12 | 1 | -3 | 3 | 30 | i | -5
Cc1ccc(N2C(=N)/C(=C3/Nc4ccccc4S3)C(c3ccccc3)C2=O)cc1 (stereo unspecified) | . | . | 4 | -4 | + | 84*
CCCCN(C)C1=Nc2cccc3cccc1c23 | 31 | 16 | -94 | 63* | i | 13
Cc1c(NC(=O)CC(C)C)c(=O)n(-c2ccccc2)n1C | 1 | 2 | 1 | 14 | + | -1
CCCCCc1cc(=O)oc2c(C(CCN(CC)CC)c3ccc(N(C)C)cc3)c(OC)cc(OC)c12 (stereo unspecified) | -2 | -10 | 0 | 30 | i | 5
C=CCc1ccc(OCC(O)COc2ccc(CC=C)cc2OC)c(OC)c1 | 0 | -1 | -12 | -7 | + | ?
Cc1cc2cc(CN3C(=O)c4ccccc4C3=O)ccc2n1C | -2 | -3 | 48* | 6 | i | 94
COCc1cc(C)nc(SCC(=O)Oc2ccc(Cl)cc2)c1C#N | -8 | -6 | 8 | -1 | + | +
Cc1ccc(NC(=S)NNC(=O)c2cccc([N+](=O)[O-])c2)cc1Cl | -2 | 2 | 19 | 74* | i | 10
CN(C)c1ccc(/C=C/c2ccc3ccccc3[n+]2C)cc1 | 27 | 21 | -183 | -26 | i | -16
Cn1c(=O)[nH]c(=O)c2c1nc(N1CCCCC1)n2CCCSc1nnnn1-c1ccccc1 | 1 | -2 | 11 | -2 | + | +
Cc1cccc(-c2nc(=S)c3c(o2)CCCC3)c1 | -3 | -5 | 45* | 19 | i | -7
COc1ccc2c(c1)O/C(=C\c1ccco1)C2=O | 5 | 5 | -13 | 23 | i | 50
COc1ccc(/C=C/C(=O)NC(=S)NNC(=O)Cc2cccs2)cc1 | -4 | -2 | -43 | 96* | i | 20
Cc1cc(NC(=O)CSC2=NCCS2)no1 | -1 | -4 | 44* | 38 | i | -12
SMILES | APOBEC3A inh | APOBEC3G inh | PABP1 MLLE inh | PHOSPHO1 block | PABP polyA inh | eIF4H inh
COc1cc(C(=O)N[C@H](C(=O)NC(C)C23CC4CC(CC(C4)C2)C3)C(C)C)cc(OC)c1OC (stereo partly specified) | -3 | -4 | -8 | 0 | i | 2
O=C(Nc1ccccc1N1CCCC1)c1cc2ccccc2o1 | 3 | -7 | 41* | 10 | i | 9
O=C1Nc2ccccc2SC1=Cc1ccccc1 | . | . | 32 | . | . | .
Nn1c(Cc2cccc3ccccc23)nnc1SCn1nnc2ccccc2c1=O | -2 | -2 | -118 | 87* | i | -7
CC(C)CN(C(=O)CCc1ccccc1Cl)c1c(N)n(Cc2ccccc2)c(=O)[nH]c1=O | 4 | -9 | -43 | . | . | .
O=C(O)c1ccccc1NS(=O)(=O)c1cccc(NS(=O)(=O)c2cc(Br)ccc2Br)c1 | 0 | -5 | 5 | . | . | .
COc1ccc2ccc3ccc(OC)c(OC(C)=O)c3c2c1 | . | . | 11 | . | . | .
Nc1ccc(S(=O)(=O)Nc2nc3ccccc3o2)cc1 | 13 | 9 | 11 | 30 | + | 55*
N#Cc1c(NC(=O)CN2CCCCC2)sc2c1CCC2 | 5 | -2 | 24 | -6 | i | 45*
COc1ccc(CCn2c(=N)c(S(=O)(=O)c3ccc(C)cc3)cc3c(=O)n4ccccc4nc32)cc1 | -3 | -8 | 79 | 17 | + | ?
COc1ccc(CC(=O)OCc2cc3ccc(C)cc3[nH]c2=O)cc1 | 16 | 11 | -88 | 61* | i | -10
Cc1cc(C)cc(NC(=O)Cn2ncn3c(cc4ccccc43)c2=O)c1 | -2 | -1 | -9 | 3 | i | -4
c1cc2c3c(cccc3c1)NC(c1ccc3c(c1)OCO3)N2 | 1 | 2 | -6 | 27 | i | 23
O=C1OC(Nc2cc(Br)cc3cccnc23)c2ccccc21 (stereo unspecified) | 11 | 19 | 8 | 2 | + | 65*
Cc1ccc(C(=O)Nc2ccccc2N2CCCCC2)cc1 | -3 | -7 | -7 | -6 | i | -6
CCOC(=O)C1CCN(C(=O)COC(=O)c2ccc([N+](=O)[O-])o2)CC1 | -2 | -6 | -4 | . | . | .
COc1ccc(OC)c(N(CC(=O)Nc2ccc3c(c2)OCO3)S(=O)(=O)c2ccccc2)c1 | 1 | -5 | 5 | -10 | i | -1
S=C(Nc1ccc(Br)cc1Cl)Nn1cnnc1 | 0 | 2 | 37* | -27 | i | -4
COc1cccc(-c2csc(N3CCN(CC(=O)NNC(=O)c4ccco4)CC3)n2)c1 | 0 | -5 | -11 | 19 | i | -7
COc1ccc(NC(=O)CN(C)C(=O)c2cc(-c3cccs3)nn2-c2ccccc2)cc1 | 3 | -4 | -16 | . | . | .
O=C1NC(=S)S/C1=C\C=C\c1ccc([N+](=O)[O-])o1 | . | . | 3 | -84 | + | 95*
Cc1cc(Cl)ccc1OCC(=O)Nc1cccc(S(=O)(=O)NC2=NCCCCC2)c1 | -3 | -8 | 2 | . | . | .
Cc1ncc(CO)c(CNc2ccc(-c3nc4ccccc4[nH]3)cc2)c1O | -5 | -10 | 12 | 35 | i | 48
COc1ccc(CC(=O)N2CCN=C2SCc2ccc([N+](=O)[O-])cc2)cc1 | -2 | -5 | -4 | 26 | i | -10
O=C(CSc1nnc(Nc2ccccc2)s1)NCC1CCCO1 (stereo unspecified) | -3 | -4 | -13 | . | . | .

High-throughput results: PubChem, Sanford-Burnham Center for Chemical Genomics
